Screening data from PubChem BioAssay.
Rows were chosen to be rich in hits. Some 3.9% of all compounds tested hit in one or more screens of this group.
AHR act: human AHR activation; P35869; AHR-responsive luciferase reporter cells, luminescence; activation, % at 5 µM; 320,000 tested, 2.5% active; AID 2796; in the data active = activation above about 47%
PLCg1 inh: blocks human PLC-gamma1 enzyme activity; P19174; purified PLC-gamma1, fluorogenic substrate, fluorescence; inhibition, % at 12.2 µM; 370,000 tested, 0.84% active; AID 720700; in the data active = inhibition above about 9.5%
Target sequence (P19174 whole entry, looked up): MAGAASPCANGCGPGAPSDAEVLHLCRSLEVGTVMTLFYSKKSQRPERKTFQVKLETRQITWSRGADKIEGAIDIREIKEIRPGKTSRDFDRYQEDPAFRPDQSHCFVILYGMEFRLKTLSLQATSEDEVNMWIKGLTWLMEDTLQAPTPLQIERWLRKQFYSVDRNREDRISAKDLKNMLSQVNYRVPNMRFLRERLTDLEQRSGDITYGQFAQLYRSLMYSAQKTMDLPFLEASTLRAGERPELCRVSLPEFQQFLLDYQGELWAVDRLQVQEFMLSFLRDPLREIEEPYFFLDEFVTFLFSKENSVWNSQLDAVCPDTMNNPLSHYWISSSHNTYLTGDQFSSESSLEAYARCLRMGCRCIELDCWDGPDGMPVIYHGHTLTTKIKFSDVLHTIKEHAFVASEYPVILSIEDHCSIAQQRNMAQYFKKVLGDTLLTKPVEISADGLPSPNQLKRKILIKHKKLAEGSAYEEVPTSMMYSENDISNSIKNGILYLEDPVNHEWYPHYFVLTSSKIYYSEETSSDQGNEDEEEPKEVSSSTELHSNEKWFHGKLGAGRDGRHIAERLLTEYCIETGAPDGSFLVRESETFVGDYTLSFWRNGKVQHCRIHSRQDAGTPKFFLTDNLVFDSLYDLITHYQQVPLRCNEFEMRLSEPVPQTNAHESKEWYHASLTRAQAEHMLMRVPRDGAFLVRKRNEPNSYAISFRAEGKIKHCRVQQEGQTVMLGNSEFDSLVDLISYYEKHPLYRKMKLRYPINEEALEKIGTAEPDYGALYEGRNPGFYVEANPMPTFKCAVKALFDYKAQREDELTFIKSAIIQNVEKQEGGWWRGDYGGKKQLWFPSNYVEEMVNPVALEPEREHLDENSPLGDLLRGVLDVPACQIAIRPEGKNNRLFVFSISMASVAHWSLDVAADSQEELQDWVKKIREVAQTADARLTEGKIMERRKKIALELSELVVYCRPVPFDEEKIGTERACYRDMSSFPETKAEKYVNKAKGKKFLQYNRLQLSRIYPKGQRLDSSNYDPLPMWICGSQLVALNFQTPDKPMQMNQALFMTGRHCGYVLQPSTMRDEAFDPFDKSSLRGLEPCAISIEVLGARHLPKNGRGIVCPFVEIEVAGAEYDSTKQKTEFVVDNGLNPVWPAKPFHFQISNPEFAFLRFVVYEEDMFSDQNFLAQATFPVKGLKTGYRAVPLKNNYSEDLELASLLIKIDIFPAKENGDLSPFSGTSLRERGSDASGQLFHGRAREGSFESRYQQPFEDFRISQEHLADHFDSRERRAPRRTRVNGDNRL
HIF act: HIF pathway transcriptional activation | U2OS HRE-luciferase reporter, luminescence; normalized: DMSO 0%, desferrioxamine 100% | activation, % at 7.5 µM (by protocol) | 300,000 tested, 0.32% active | AID 1910;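 active = mean activation of at least 10% of the iron chelator positive control signal, with at least half of replicates also reaching 10%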
PLCb3 inh: PLC-beta3 (human) inhibition, primary screen; Q01970; Purified PLC-beta3, fluorogenic substrate, fluorescence; inhibition, % at 12.2 µM; 370,000 tested, 0.18% active; in the data active = inhibition above about 11%
HGIII-sPLA2 inh: Blocks human group III sPLA2 activity | QFRET BODIPY PC-A2 liposome hydrolysis, fluorescence | inhibition, % at 12.2 µM | 370,000 tested, 0.56% active | AID 743126;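 active = inhibition above mean plus 3 SD of compounds lying within the high and low control bounds, cut at about 19% in these data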
Yeast superoxide: caloric restriction mimetics inhibiting age-related superoxide in yeast; 330,000 tested, 0.18% active; AID 2690; superoxide response (% of plate mean), % at 10 µM; S. cerevisiae aged cells, superoxide DHE fluorescence; hits give low values;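 active = superoxide response under a set limit, about three screen SD below normal, cut at about 65% in these data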;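 also: yeast aged for seven days with compound at 30 °C before DHE staining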
Superoxide pick: confirmation of caloric restriction mimetics inhibiting yeast age-related superoxide; shares compounds with Yeast superoxide; S. cerevisiae aging, superoxide DHE fluorescence; hits give low values; superoxide response (% of plate), % at 10 µM; 850 tested, 1% active; AID 434994;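 active = superoxide signal below 65% of the plate average of sample wells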;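 also: cells aged with compound for 7 days at 30 degrees C before staining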
DHE fluor count: counter-screen for compounds affecting DHE oxidation and fluorescence in yeast; shares compounds with Yeast superoxide; S. cerevisiae BY4741, flow cytometry; hits give low values; fluorescence response, % at 10 µM; 850 tested, under 10 active;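 active = fluorescence response below 15%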;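 also: lower means stronger quenching of DHE signal or ROS scavenging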
Large screens that a line does not name were inactive (follow-up assays come after a bar, where shown).

Cn1c(=O)c2[nH]c(-c3cccnc3)nc2n(C)c1=O	Yeast superoxide 58 | Superoxide pick inactive | DHE fluor count inactive
COc1cc(F)cc(-c2ccc3c(c2)c(-c2cccs2)c(-c2cc(OC)cc(OC)c2)n3C)c1	none (no result: HIF act)
Cc1ccc(OCCNC(=O)[C@@H](Cc2ccccc2)NC(=O)[C@H]2O[C@@H](n3ccc(=O)[nH]c3=O)[C@H](O)[C@@H]2O)cc1C	none (no result: AHR act, HIF act, Yeast superoxide)
OC(CN1CCCCC1)Cn1c2ccccc2c2ccccc21 (stereo not given)	Yeast superoxide 46 | Superoxide pick inactive | DHE fluor count inactive
CC1CC(C)CN(C(=O)c2nn(C)c3c2CS(=O)(=O)c2ccccc2-3)C1 (stereo not given)	none
CCc1ccc(NC(=O)CCS(=O)(=O)c2ccc(Cl)cc2)cc1	Yeast superoxide 51 | Superoxide pick inactive | DHE fluor count inactive
COc1cccc(OC)c1C(=O)Nc1cc(C)nn1-c1nc2ccccc2[nH]1	none
Cc1cc(Br)ccc1NC(=O)CN1CCN(c2ccccn2)CC1	none | Superoxide pick inactive | DHE fluor count inactive
Cc1cc(NS(=O)(=O)c2ccccc2)c(C)c(Cl)c1O	none | Superoxide pick inactive | DHE fluor count inactive
N#Cc1ccc(NC(=O)CN2CCN(c3ccccn3)CC2)cc1	none | Superoxide pick inactive | DHE fluor count inactive
O=C(CN1CCN(c2ccccn2)CC1)Nc1cccc(C(F)(F)F)c1	none | Superoxide pick inactive | DHE fluor count inactive
N#CCCCc1cn(-c2cccc(-c3noc4c3C(=O)N(CC(=O)N3CCOCC3)CC4)c2)nn1	none (no result: AHR act, HIF act, Yeast superoxide)
C=C1CCC[C@]2(C)C[C@H]3OC(=O)C(CNCCN(CC)CC)[C@H]3CC12 (stereo not given in full)	Yeast superoxide 56 | Superoxide pick inactive | DHE fluor count inactive
Cc1cccc(OCC(=O)Oc2ccc(Cl)cc2)c1	none
CN(C)/C=N/c1nc2nccc(-c3ccc(F)cc3)n2n1	none
O=C(N/N=C1\CC2CC=CC12)c1ccc(Br)cc1 (stereo not given)	none
COc1ccc(NC(=O)CN2CCN(c3ccccn3)CC2)cc1Cl	Yeast superoxide 55 | Superoxide pick inactive | DHE fluor count inactive
COc1ccccc1-c1nnc(NC(=O)c2ccc(S(=O)(=O)N3CCOCC3)cc2)o1	none | Superoxide pick inactive | DHE fluor count inactive
CCOc1ccccc1C(=O)N1CCN(c2cccc(Cl)c2)CC1	none | Superoxide pick inactive | DHE fluor count inactive
CC(COc1ccc(Cl)cc1)CN1CCC(C(O)(c2ccccc2)c2ccccc2)CC1 (stereo not given)	none (no result: AHR act, HIF act, Yeast superoxide)
O=C(CSCC(=O)N1CCOCC1)Nc1nc(-c2ccccc2)cs1	none
Cc1ccc(-n2c(C)cc(C)c(C#N)c2=O)cc1C	Yeast superoxide 62 | Superoxide pick inactive | DHE fluor count inactive
O=C(O)Cc1ccc(NC(=O)Nc2ccc(Br)cc2)cc1	none
O=c1cc(O)c2c(=O)n(-c3ccccc3)c3ccccc3c2o1	none | Superoxide pick inactive | DHE fluor count inactive
Cc1ccccc1NC(=O)c1nc(S(C)(=O)=O)ncc1Cl	none | Superoxide pick inactive | DHE fluor count inactive
COc1cc(/C=N/NC(=O)c2ccncc2)ccc1OC(=O)c1cc(OC)c(OC)c(OC)c1	none
CS(=O)(=O)Nc1ccccc1C(=O)N1CCN(c2ccccc2)CC1	none | Superoxide pick inactive | DHE fluor count inactive
CC(C)c1ccc(NC(=O)CN2CCN(c3ccccn3)CC2)cc1	none | Superoxide pick inactive | DHE fluor count inactive
CN(CC(O)Cn1c2ccccc2c2ccccc21)S(C)(=O)=O (stereo not given)	none (no result: HIF act) | Superoxide pick inactive | DHE fluor count inactive
C#CCNC(=O)C1=C[C@H](c2csc3ccccc23)C[C@H](OCc2ccc(CO)cc2)O1	none
COC(=O)[C@]12C[C@H](CC(=O)N3CCCC3)C(=O)N(Cc3ccccc3)C1=C[C@H](C(C)C)O[C@@H]2C1CC1	none (no result: AHR act, HIF act, Yeast superoxide)
CC(C)CCNC(=O)C(c1ccc(O)cc1)N(C(=O)C1COc2ccccc2O1)c1cccc(O)c1 (stereo not given)	none
COc1ccc(OC)c(Nc2nc(-c3ccncc3)nc3ccccc23)c1	none (no result: AHR act)
OCCN(CCO)CC(O)Cn1c2ccccc2c2ccccc21 (stereo not given)	none | Superoxide pick inactive | DHE fluor count inactive
COC(=O)C1=C(N)Oc2cc(C)n(Cc3cccnc3)c(=O)c2C1c1cc(OC)ccc1OC (stereo not given)	none
Cc1cc(N)ccc1NC(=O)CN1CCCC1	Yeast superoxide 64 | Superoxide pick inactive | DHE fluor count inactive
O=S(=O)(N[C@@H]1CCCC[C@@H]1N1CCOCC1)c1ccc(Cl)cc1	none (no result: AHR act, HIF act, Yeast superoxide)
COCc1nnc(NC(=O)c2ccc(S(=O)(=O)N3CCOCC3)cc2)o1	none | Superoxide pick inactive | DHE fluor count inactive
COc1ccccc1C(=O)NCC(=O)NNc1ncnc(N)c1[N+](=O)[O-]	none (no result: PLCg1 inh, PLCb3 inh, HGIII-sPLA2 inh)
COc1ccccc1C(=O)NC1CCCCN(Cc2cccc(C(F)(F)F)c2)C1=O (stereo not given)	none (no result: AHR act, HIF act, Yeast superoxide)
C=CCNc1ncnc2c1cnn2-c1ccc(C)cc1C	none | Superoxide pick inactive | DHE fluor count inactive
CCOC(=O)NC(=O)CSc1nc2ccc(C)cc2[nH]1	none
COc1cc(CO)c(Br)cc1OCC(=O)Nc1ccccc1C	Yeast superoxide 64 | Superoxide pick inactive | DHE fluor count inactive
CCN(CC)S(=O)(=O)N1CCC(C(=O)NC2CCCC2)CC1	Yeast superoxide 64 | Superoxide pick inactive | DHE fluor count inactive
CCCNS(=O)(=O)c1ccc(NC(=O)c2cccnc2)cc1	Yeast superoxide 58 | Superoxide pick inactive | DHE fluor count inactive
CCN(CC)S(=O)(=O)c1ccc(N2CCCC2)c(NC(=O)Cc2c(F)cccc2Cl)c1	none | Superoxide pick inactive | DHE fluor count inactive
CC(=O)N1CCN(C(C(=O)Nc2c(C)cccc2C)c2cccc(F)c2)CC1 (stereo not given)	none (no result: AHR act, HIF act, Yeast superoxide)
COc1ccccc1OCC(=O)Nc1ccc2c(c1)OCO2	none
CC(C)CN1CCC(=O)N([C@H](CO)Cc2ccccc2)CC1	none
CSc1ccccc1C(=O)N1CCN(c2ccc(F)cc2)CC1	none | Superoxide pick inactive | DHE fluor count inactive
CC(C)n1c(=O)c2c(O)cc(=O)oc2c2ccccc21	none | Superoxide pick inactive | DHE fluor count inactive
CSc1ccccc1NC(=O)CN1CCN(c2ccccn2)CC1	none | Superoxide pick inactive | DHE fluor count inactive
Cc1ccc(C(=O)Cn2cnc3ccccc3c2=O)cc1	none (no result: HIF act)
CS(=O)(=O)Nc1ccccc1C(=O)N1CCCC1	none
CN(C(=O)CN1CCN(c2ccc([N+](=O)[O-])cn2)CC1)c1ccccc1	none (no result: PLCg1 inh, PLCb3 inh, HGIII-sPLA2 inh) | Superoxide pick inactive | DHE fluor count inactive
CSc1ncc(Cl)c(C(=O)Nc2ccccc2Br)n1	none | Superoxide pick inactive | DHE fluor count inactive
CN1C(=O)c2cc(NC(=O)C3CCOCC3)ccc2OC[C@@H]2O[C@@H](CC(=O)NCc3ccccc3F)CC[C@@H]21	none (no result: AHR act, HIF act, Yeast superoxide)
Cc1cc([N+](=O)[O-])nn1Cc1ccc(C(=O)N/N=C/c2ccc(O)cc2O)cc1	HIF act 21, Yeast superoxide 65 | Superoxide pick inactive | DHE fluor count inactive
